Inconclusive results are not listed. Values without a mark were called inactive. Activity calls are given as the source filed them. Calls come from the whole dose curve; as a rule, active = well fitted inhibition curve with a large enough effect; inconclusive = small, poorly fitted or top-dose-only effect; inactive = flat fitted curve, though single readings scatter.
Each molecule was assayed on MCC-26 (assay: qHTS assay to identify novel small-molecules to repurpose for Merkel cell carcinoma treatment (AID 1296009; note: nearly all actives have a fitted effect of over 60% in size)). Details: MCC and control cell lines, CellTiter-Glo viability, 72 h; series mostly up to 46 µM; activity change, negative = cytotoxicity: at the top concentration.
How it was run: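 Cells exposed to NPC (8-point) and MIPE (11-point) compound dilutions for 72 hr at 37 degree celsius; viability read by CellTiter-Glo luminescence, normalized to no-cell and DMSO in-plate controls.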
% is set by controls: 0 for no effect and ±100 for the full control effect; potency is the fitted concentration of half-maximal effect.

Structure (SMILES)	Potency	activity change, negative = cytotoxicity
Nc1cccc(-c2cc3c(Oc4cccc(O)c4)ncnc3[nH]2)c1	18.7 µM (active)	–
COC(=O)C[C@](O)(CCCC(C)(C)O)C(=O)O[C@@H]1C(OC)=C[C@]23CCCN2CCc2cc4c(cc2[C@H]13)OCO4	–	6.41%
CC(C)C[C@H](NC(=O)CNC(=O)c1cc(Cl)ccc1Cl)B(O)O	0.526 µM (active)	–
Nc1ccc(C(=O)c2cc3c(ccc4ccccc43)[nH]2)cc1	–	-20.4%
CN1CCN(c2cc(C(=O)Nc3ccc4c(c3)-c3c(c(C(N)=O)nn3-c3ccc(F)cc3)CC4)c(Cl)cn2)CC1	–	-19.6%
O=c1[nH]c(=O)n(C2CCCO2)cc1F (stereo not given)	–	-0.0231% [at 92.7 µM]
CN1CCC(CNc2ccc3ncc(-c4cccc(OC(F)(F)F)c4)n3n2)CC1	–	-19.9%
CCN(CC)CCCCNc1ncc2cc(-c3cc(OC)cc(OC)c3)c(NC(=O)NC(C)(C)C)nc2n1	–	-7.93%
Cc1cn2c(-c3cn[nH]c3)cnc2c(Nc2ccc(C(=O)N3CCNCC3)cc2F)n1	–	-8.58%
OCc1ccc(-c2ccc(-c3ccc(CO)s3)o2)s1	–	-25.1%
